Results filed as inconclusive are left out. Unmarked numbers belong to inactive results. The source made the active and inactive calls. The call rests on the fitted dose curve; in most records, active means well fitted curve in the direction sought with a large enough effect; inconclusive means small, poorly fitted or top-dose-only effect, or another doubt; inactive means no such curve, though single readings can be large; an effect the other way counts as inactive or inconclusive.
Legend:
[1] = BET inhibitor-based combinations targeting novel dependencies in MECOM-rearranged (r) AML: SET-2 cell line (AID 2202231); settings: SET-2 AML cells viability, CellTiter-Glo luminescence, 48 h; viability: hits give low values, concentration not given here; further: nearly all actives have a fitted effect of over 35% in size;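 on viability: plate controls were DMSO treated cells for no effect and wells without cells for full effect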
Outline: (§1)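 AML cell lines seeded at 500 cells/well, treated with 11-point dose curves for 48 h. Viability by CellTiter-Glo luminescence, normalised to DMSO and empty wells; activity expressed as AUC and per-cell-line Z-transformed AUC.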

[2] = BET inhibitor-based combinations targeting novel dependencies in MECOM-rearranged (r) AML: MV-4-11 cell line (AID 2202233); further: nearly all actives have a fitted effect of over 45% in size;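 on viability, % of control: plate controls were DMSO for no effect and blank wells for full effect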
Outline: (§2)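 Cells at 500/well were exposed for 48 hr to MIPE v5.0 drugs as 11-point dose curves. Viability was read by CellTiter-Glo luminescence and normalized to DMSO and empty-well controls. Activity was expressed as AUC and per-cell-line Z-AUC.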

[3] = BET inhibitor-based combinations targeting novel dependencies in MECOM-rearranged (r) AML: HNT-34 cell line (AID 2202234); further: nearly all actives have a fitted effect of over 35% in size;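 on viability (% of control): plate controls were vehicle wells for no effect and cell-free wells for full effect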
Outline: as §2

[4] = BET inhibitor-based combinations targeting novel dependencies in MECOM-rearranged (r) AML: UCSD-AML1 cell line (AID 2202235); further: nearly all actives have a fitted effect of over 40% in size;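 on viability (% of control): series mostly up to about 46 µM; plate controls were DMSO vehicle wells for no effect and blank wells for full effect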
Outline: as §2

[5] = BET inhibitor-based combinations targeting novel dependencies in MECOM-rearranged (r) AML: AML-191 cell line (AID 2202236; further: nearly all actives have a fitted effect of over 35% in size;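 on viability (% of control): plate controls were vehicle wells for no effect and wells without cells for full effect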)
Outline: as §1

[6] = BET inhibitor-based combinations targeting novel dependencies in MECOM-rearranged (r) AML: AML-194 cell line (AID 2202237; further: nearly all actives have a fitted effect of over 40% in size;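 on viability (% of control): plate controls were vehicle wells for no effect and wells without cells for full effect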)
Outline: as §1
Potency means the concentration at half of the fitted maximal effect.

## CC[C@H](C)C(=O)O[C@H]1C[C@H](O)C=C2C=C[C@H](C)[C@H](CC[C@@H](O)C[C@@H](O)CC(=O)O)[C@H]21
[1]
  viability: 113%
[2]
  Potency: inactive
[3]
  Potency: inactive
[4]
  Potency: inactive
[5]
  Potency: inactive

## CSC[C@H]1CN(Cc2c[nH]c3c(N)ncnc23)C[C@@H]1O
[1]
  viability: 110%
[2]
  Potency: inactive
[3]
  Potency: inactive
[4]
  Potency: inactive
[5]
  Potency: inactive

## Cc1noc(C)c1-c1ccc(-c2cc(C(N)=O)c(NC(N)=O)s2)c(O[C@H]2CCNC2)c1
[1]
  viability: 123%
[2]
  Potency: inactive
[3]
  Potency: inactive
[4]
  Potency: inactive
[5]
  Potency: inactive
[6]
  Potency: inactive

## O=C(O)/C=C/c1ccc(Cn2ccnc2)cc1
[1]
  viability: 125%
[2]
  Potency: inactive
[3]
  Potency: inactive
[4]
  Potency: inactive
[5]
  Potency: inactive
[6]
  Potency: inactive

## CC(=O)N1c2ccc(-c3ccc(C(=O)O)cc3)cc2[C@H](Nc2ccc(Cl)cc2)C[C@@H]1C
[1]
  Potency: 372 nM (active)
[2]
  Potency: 93.4 nM (active)
[3]
  Potency: 468 nM (active)
[4]
  Potency: 1320 nM (active)
[5]
  Potency: 468 nM (active)

## O=c1sn(-c2cccc3ccccc23)c(=O)n1Cc1ccccc1
[1]
  viability: 92.2%
[2]
  Potency: 11800 nM (active)
[3]
  Potency: inactive
[6]
  Potency: 14800 nM (active)

## Nc1nc2cc(-c3ccc4ncc(C(=O)N5CCOCC5)n4c3)ccc2o1
[1]
  viability: 99.4%
[2]
  Potency: 16600 nM (active)
[3]
  Potency: 16600 nM (active)
[4]
  Potency: 8330 nM (active)

## CC#Cc1cncc(-c2ccc3c(c2)[C@@]2(N=C(C)C(N)=N2)C2(CCC(OC)CC2)C3)c1 (some centres not stated)
[1]
  viability: 107%
[2]
  Potency: 18600 nM (active)
[3]
  Potency: inactive
[6]
  Potency: inactive

## N#Cc1ccc(N(Cc2ccc(Br)cc2)n2cnnc2)cc1
[1]
  viability: 93.5%
[2]
  Potency: 20900 nM (active)
[3]
  Potency: 16600 nM (active)
[5]
  Potency: inactive
[6]
  Potency: inactive

## C[C@@H]1N=C(N)NC(N(C)C)=N1
[1]
  viability: 102%
[2]
  Potency: inactive
[3]
  Potency: inactive
[4]
  Potency: inactive
[5]
  Potency: inactive
[6]
  Potency: inactive

## CCc1cc(/C(C)=N/OCc2ccc(C3CCCCC3)c(C(F)(F)F)c2)ccc1CN1CC(C(=O)O)C1
[1]
  Potency: 16600 nM (active)
[2]
  Potency: 8330 nM (active)
[3]
  Potency: inactive
[4]
  Potency: inactive
[6]
  Potency: inactive

## OC1CCC([C@H](O)C[C@H]2c3c(F)cccc3-c3cncn32)CC1 (some centres not stated)
[1]
  viability: 118%
[2]
  Potency: inactive
[3]
  Potency: inactive
[4]
  Potency: inactive
[5]
  Potency: inactive
[6]
  Potency: inactive

## NC(=O)/C(=C/n1cnc(-c2cc(C(F)(F)F)cc(C(F)(F)F)c2)n1)c1cncnc1
[1]
  Potency: 590 nM (active)
[2]
  Potency: 186 nM (active)
[3]
  Potency: 742 nM (active)
[4]
  Potency: 118 nM (active)
[5]
  Potency: 263 nM (active)
[6]
  Potency: 166 nM (active)

## CN(C)Cc1cccc(N=C(c2ccccc2)c2c(O)[nH]c3cc(C(N)=O)ccc23)c1
[1]
  viability: 78%
[2]
  Potency: 662 nM (active)
[4]
  Potency: inactive

## CN(C)C/C=C/C(=O)Nc1cc2c(Nc3ccc(F)c(Cl)c3)ncnc2cc1O[C@H]1CCOC1
[1]
  Potency: 4680 nM (active)
[2]
  Potency: 1180 nM (active)
[3]
  Potency: 2950 nM (active)
[5]
  Potency: 7420 nM (active)
[6]
  Potency: 7420 nM (active)

## CC(=O)N[C@H]1[C@H](O[C@@H]2c3ccc(c(Cl)c3)Oc3cc4cc(c3O[C@@H]3O[C@H](CO)[C@@H](O)[C@H](O)[C@H]3NC(=O)CCCCCCCC(C)C)Oc3ccc(cc3Cl)C[C@H]3NC(=O)[C@H](N)c5ccc(O)c(c5)Oc5cc(O)cc(c5)[C@H](NC3=O)C(=O)N[C@H]4C(=O)N[C@H]3C(=O)N[C@@H]2C(=O)N[C@@H](C(=O)O)c2cc(O)cc(O[C@H]4O[C@H](CO)[C@@H](O)[C@H](O)[C@@H]4O)c2-c2cc3ccc2O)O[C@H](CO)[C@@H](O)[C@@H]1O
[1]
  viability: 113%
[2]
  Potency: inactive
[3]
  Potency: inactive
[4]
  Potency: inactive
[5]
  Potency: inactive

## COCCNc1cc(NC(=O)N2CCCc3cc(CN4CCN(C)CC4=O)c(C=O)nc32)ncc1C#N
[1]
  viability: 114%
[2]
  viability, % of control: 97.1% [at 8.46 µM]
[3]
  viability (% of control): 102% [at 8.46 µM]
[4]
  viability (% of control): 96.8% [at 8.46 µM]
[5]
  viability (% of control): 96.5% [at 8.46 µM]
[6]
  viability (% of control): 95.1% [at 8.46 µM]

## CCN(C(=O)c1ccccc1OC)c1cc2c(cc1N1CCNC[C@H]1C)n(C)c(=O)n2C
[1]
  viability: 119%
[2]
  Potency: inactive
[3]
  Potency: inactive
[4]
  Potency: inactive
[6]
  Potency: inactive

## O=C(Nc1ccccc1)Nc1ccc(-c2ccc(C(=O)[C@@H]3CCC[C@H]3C(=O)O)cc2)cc1
[1]
  viability: 105%
[2]
  Potency: inactive
[3]
  Potency: inactive
[5]
  Potency: inactive
[6]
  Potency: inactive

## Cc1ccc(-c2ncn(-c3ccc(Nc4nccc(-c5cccc(N6CCOCC6)c5)n4)cc3)n2)cn1
[1]
  Potency: 3720 nM (active)
[2]
  Potency: 2350 nM (active)
[3]
  Potency: 2950 nM (active)
[4]
  Potency: 2350 nM (active)
[5]
  Potency: 2350 nM (active)
[6]
  Potency: 2950 nM (active)

— PubChem BioAssay (NCATS)
